# Mot1-301 SUMO: inhibitors of SUMOylation pathway: yeast Mot1-301 growth rescue | S. cerevisiae Mot1-301 growth rescue, ATP luminescence, 38.5C; percent above DMSO median, 100 means doubled | growth rescue, % at 18.8 µM | 320,000 tested, 1% active;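 active means every valid replicate shows activation above 250% relative to neutral control wells; inactive means the rest, any valid replicate at or below 250%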;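 further: OY570 slx delta 5 strain wells were the positive control but not used for scaling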
# A1 inh: inhibitors of the anti-apoptotic protein A1, read as caspase activation; MEF A1-2A-BIM cells, Caspase-Glo 3/7 luminescence, 3 h; percent of clofoctol response, vehicle zero; caspase activation, % (no concentration beside the values); 330,000 tested, 0.066% active;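 active means over half of replicate activation scores above 10%, or exactly half above 10 with the replicate mean above 10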
# VLA-4 inh: inhibition in a human VLA-4 binding assay; P13612; VLA-4 expressing cells, ligand binding flow cytometry; inhibition, % (about 7 µM as worked out from the volumes in the protocol); 330,000 tested, 0.2% active; in the data active means inhibition above about 50%
# Target sequence (P13612 whole entry, looked up): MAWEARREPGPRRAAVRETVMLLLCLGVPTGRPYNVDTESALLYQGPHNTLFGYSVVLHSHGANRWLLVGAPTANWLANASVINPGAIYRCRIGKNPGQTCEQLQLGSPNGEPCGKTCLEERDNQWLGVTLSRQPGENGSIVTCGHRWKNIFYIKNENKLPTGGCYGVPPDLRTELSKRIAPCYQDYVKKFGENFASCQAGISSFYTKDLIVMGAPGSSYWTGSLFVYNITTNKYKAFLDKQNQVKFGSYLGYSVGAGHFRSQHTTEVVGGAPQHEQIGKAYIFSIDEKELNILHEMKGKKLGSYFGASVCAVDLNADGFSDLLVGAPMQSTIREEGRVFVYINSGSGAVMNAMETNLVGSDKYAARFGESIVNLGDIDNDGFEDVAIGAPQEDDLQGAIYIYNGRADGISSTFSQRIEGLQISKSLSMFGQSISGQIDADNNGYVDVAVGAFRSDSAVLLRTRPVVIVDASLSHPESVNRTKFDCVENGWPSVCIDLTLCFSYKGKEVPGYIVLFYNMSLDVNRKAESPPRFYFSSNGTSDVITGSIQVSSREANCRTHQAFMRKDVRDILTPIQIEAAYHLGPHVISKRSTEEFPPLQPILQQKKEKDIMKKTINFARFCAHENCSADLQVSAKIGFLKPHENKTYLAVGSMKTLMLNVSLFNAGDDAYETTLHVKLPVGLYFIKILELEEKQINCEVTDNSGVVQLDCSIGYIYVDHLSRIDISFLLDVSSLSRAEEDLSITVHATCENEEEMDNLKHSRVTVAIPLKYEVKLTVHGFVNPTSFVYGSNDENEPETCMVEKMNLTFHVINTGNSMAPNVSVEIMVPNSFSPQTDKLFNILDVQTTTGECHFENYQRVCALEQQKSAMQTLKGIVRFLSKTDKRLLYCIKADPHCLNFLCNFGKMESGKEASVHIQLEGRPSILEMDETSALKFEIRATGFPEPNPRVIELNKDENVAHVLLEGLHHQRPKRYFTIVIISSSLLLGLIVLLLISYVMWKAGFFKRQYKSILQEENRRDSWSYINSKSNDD
# Efflux pump inh: inhibitors of Candida antifungal efflux pumps expressed in yeast; S. cerevisiae Candida pump triplex, Nile Red efflux; inhibition, % at 10 µM; 330,000 tested, 0.44% active;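 active means plate passing quality check with inhibition over a set limit, or well fluorescence over plate mean plus 4 SD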;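 further: Nile Red retained in pooled yeast measured as flow cytometry median fluorescence; 0% = buffer negative control and 100% = Enniatin B positive control; higher means more Nile Red kept so more efflux inhibition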
# AHR activator: activators of human aryl hydrocarbon receptor; P35869; AHR-responsive luciferase reporter cells, luminescence; activation, % at 5 µM; 320,000 tested, 2.5% active; AID 2796; in the data active means activation above about 47%;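 further: 0% = vehicle wells and 100% = reference agonist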
# ALR inh: blocks human ALR sulfhydryl oxidase activity; P55789; purified ALR, DTT oxidation, H2O2 HRP-luminol luminescence; inhibition, % (concentration not given with the values); 290,000 tested, 3.8% active;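 active means mean replicate inhibition above about 79%, with every replicate also reaching it, limit read from the data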
# An asterisk follows results filed as active; ? = inconclusive; . = not tested or not shown; + = active, no number. Rows were chosen to be rich in hits. Some 7.2% of all compounds tested hit in one or more screens of this group.
SMILES,Mot1-301 SUMO,A1 inh,VLA-4 inh,Efflux pump inh,AHR activator,ALR inh
CN1CCN(C(=O)c2ccccc2[N+](=O)[O-])CC1,13,0,-29,0,0,5
CCOc1ccc2nc(N3CCCCCC3)sc2c1,24,-4,-5,0,-5,90*
COc1ccc(C(=O)Nc2ccncc2)c(OC)c1,202,-1,1,0,-5,-3
COc1ccc(-c2cc3nc(C)cc(N4CC(C)CC(C)C4)n3n2)cc1 (centres undefined),-8,0,5,1,50*,-3
N#Cc1c(SCC(=O)Nc2nncs2)sc2c(O)cc(=O)[nH]c12,-11,0,3,0,50*,2
CCOC(=O)C1=C(CS(=O)(=O)c2ccc(F)cc2)NC(=O)NC1c1cc(OC)c(O)c(OC)c1 (centres undefined),5,1,8,0,4,-11
COC(=O)C(O)(NC(=O)c1ccncc1)C(F)(F)F (centres undefined),14,-1,-3,0,1,-1
CC(=O)OCC1=C(C(=O)O)N2C(=O)C(NC(=O)c3ccc(COc4c(C)cccc4Cl)o3)C2SC1 (centres undefined),.,0,14,0,5,98*
N/C(=N\OC(=O)c1cccc2ccccc12)c1ccccn1,-12,-6,0,0,61*,33
O=C(NCCCn1ccnc1)c1ccc2ccccc2c1,-14,0,2,-5,60*,-19
COCCN1C(=O)N[C@@H](CCc2ccccc2)[C@H](C(=O)OC)[C@H]1C,12,1,15,0,5,2
O=C(Nc1ccccc1N1CCCC1)C1=COCCO1,122,0,47,0,4,.
Cc1cc(C)c(O)c(-c2cc(C(=O)Nc3c(C)n(C)n(-c4ccccc4)c3=O)[nH]n2)c1,.,-1,-4,0,7,99*
O=C(N/N=C/c1ccccc1)C(O)c1ccccc1 (centres undefined),0,1,3,0,20,-10
CCOC(=O)c1[nH]c2ccccc2c1N=CN(CC)CC,-17,0,3,0,31,99*
CCCn1nc(NC(=O)c2ccncc2)c2cc3ccccc3nc21,-7,0,1,0,69*,-4
Cc1ccc(C2c3c(oc4ccccc4c3=O)C(=O)N2c2nnc(C(C)C)s2)o1 (centres undefined),5,-1,11,0,0,97*
COc1ccc(C(c2c(C)n(C)n(-c3ccccc3)c2=O)c2c(C)n(C)n(-c3ccccc3)c2=O)c(OC)c1OC,0,0,6,0,-1,.
O=C(N/N=C/c1ccc(Br)s1)c1c[nH]c2ccccc12,0,0,12,0,146*,70
O=C(CSCC(=O)N1CCCCC1)OCC(=O)c1c[nH]c2ccccc12,1,0,-30,0,23,98*
CCN(Cc1ccc(OC)c(F)c1)C(=O)CCl,22,0,-2,0,0,97*
c1ccc(SCCN2CCN(c3ccccc3)CC2)cc1,57,0,1,0,2,98*
C/C(=N/Nc1nc(C)cc(-c2ccccc2)n1)c1ccco1,-4,-1,3,0,43,1
Cc1cc(C(F)(F)F)nc(SCC(=O)NC2CC3CCC2C3)n1 (centres undefined),791,2,1,0,-1,-3
Oc1cccc(C2c3[nH]c4ccccc4c3CCN2Cc2ccoc2)c1 (centres undefined),-7,1,-21,0,22,-1
SMILES,Mot1-301 SUMO,A1 inh,VLA-4 inh,Efflux pump inh,AHR activator,ALR inh
Cn1ncc(Br)c1C(=O)Nc1ccc(Cl)cn1,10,0,-2,0,65*,0
CCCc1cc(=O)oc2cc(OCc3ccc(C(=O)O)cc3)ccc12,-9,1,-2,0,3,16
Cc1ccc(CNC(=O)c2ccc(CS(=O)Cc3ccccc3Cl)o2)cc1 (centres undefined),-2,0,28,0,3,99*
Nc1ccc2nc(COc3ccccc3)[nH]c2c1,-11,0,4,0,5,91*
Nc1cc(=O)[nH]c(SCC(=O)Nc2ccc(Br)cc2)n1,22,-1,23,0,3,98*
N/C(CS(=O)(=O)c1ccc(F)cc1)=N\O,10,1,-3,0,1,1
Cc1ccc(NC(=O)CSc2nc(-c3ccco3)nc3cc(=O)[nH]n23)c(Cl)c1,-11,1,0,-1,1,99*
Cc1ccc(N=Nc2cc(C)ccc2O)c(C)c1,-3,-2,-8,0,.,-19
COC(=O)CC1C(=O)NCCN1C(=O)CSc1nc2ccccc2s1 (centres undefined),-12,1,4,0,13,99*
Cc1ccc(NNC(=O)c2ccno2)cc1Cl,152,0,19,0,5,99*
COc1ccc(-c2nc(CSCC(=O)NC3CCCc4ccccc43)c(C)o2)cc1OC (centres undefined),10,-1,-2,1,1,.
O=C(/C=C/c1ccc(O)cc1)c1ccc(O)cc1O,12,4,7,0,66*,70
COc1cc(NC(=O)Nc2ccc3c(c2)OCO3)cc(OC)c1OC,-1,1,0,0,76*,-10
Cc1nn(C)c(NC(=O)c2ccc(Cl)cc2Cl)c1Br,17,?,-2,0,0,-5
N#C/C(=C\c1ccc(OCc2ccccc2)cc1)C(=O)Nc1ccc(C(=O)O)cc1,105,0,16,0,1,4
COc1ccc(NC(=O)c2c(NC(=O)CNCc3ccco3)sc3c2CCC3)cc1,13,0,4,0,53*,-23
CCn1c(SCC(=O)Nc2ccc(NC(C)=O)cc2)nnc1C1CC1,4,?,4,0,-1,-10
CSCC(=O)NS(=O)(=O)c1ccc(C)cc1,10,2,.,.,5,-13
CC1Cc2ccccc2C(CCc2ccccc2)=N1 (centres undefined),-6,-1,-5,0,19,1
CC(=O)/C(=N\Nc1ccccc1)Sc1nncn1C,8,1,9,0,17,98*
CCOC(=O)c1ccc(Nc2nc(N3CCOCC3)nc(N3CCOCC3)n2)cc1,1,0,-3,0,-1,-23
CC(C)CC(=O)c1c[nH]c(C(=O)N2CCN(Cc3ccccc3)CC2)c1,0,0,-2,0,3,3
COc1ccc(OCc2cc(C(=O)N3CCCC(CO)C3)no2)c2ccccc12 (centres undefined),-20,-1,5,0,50*,-22
O=C(Nc1ccccn1)C(NS(=O)(=O)c1cccc2nsnc12)c1ccccc1 (centres undefined),-1,0,-2,0,4,-33
CC1(C)CN(c2ccccc2)N(C(=O)c2ccc(C#N)cc2)C1=O,7,0,.,0,-1,85*
O=C(c1ccc(CS(=O)(=O)c2ccc(Br)cc2)o1)N1CCCCCC1,231,1,34,0,1,-30

# Assay outcomes from PubChem BioAssay.
